This passage reports sensor-assay potency score (higher = more potent) results from the OligoGym collection.
Also: reference of the scale not given here.

In the first experiment the target is AP4E1. Kind of experiment: pooled miR-30 sensor sort-seq; sequence = guide strand. The note with it: shRNA.
Turning to TAACTTGAAGAAATCTCTGTGG, the sensor-assay potency score (higher = more potent) worked out at 0.558.

For TTTCAGACTACTCAGTTCCTGC, the sensor-assay potency score (higher = more potent) is -0.633.

TTTCTTTATACCTTCCAGCTTC: the sensor-assay potency score (higher = more potent) is -0.271.

Consider TTCATTATTACAGACTTCCATA, for which the sensor-assay potency score (higher = more potent) is -0.778.

In turn, TTTTCTTCGTACAATCTCCTTA showed a sensor-assay potency score (higher = more potent) of 0.18.

In the case of TTCATTGTCTGAATAAACCATG, the sensor-assay potency score (higher = more potent) was -0.705.

With TATTTGTCTCTTTCAGTCCTGT, the sensor-assay potency score (higher = more potent) was -0.0122.

Turning to TACAACTGTATTCACAAGGAGA, the sensor-assay potency score (higher = more potent) is -0.841.

Sequence TAATTTTTCTTCTTCGTGCTTG displayed a sensor-assay potency score (higher = more potent) of 0.244.

On to AAGAACTTGAGATTGATCCTTT, for which the sensor-assay potency score (higher = more potent) came out at 0.655.

In the case of TACATTAATTCACTTGTCCTTT, the sensor-assay potency score (higher = more potent) was -0.311.

On to TAAAGAAGCATCTACCACCAAG, for which the sensor-assay potency score (higher = more potent) is -0.753.

The next experiment concerns the target AP4S1. Described as above. Particulars: shRNA.
As for ATTAACTCCAACCACAATGAAG, the sensor-assay potency score (higher = more potent) is -1.9.

As to TTGTTCATTGGATCGAGAGAGA, the sensor-assay potency score (higher = more potent) is -1.06.

On to TAAATCAAGAAAACATTCCGGA, for which the sensor-assay potency score (higher = more potent) amounted to 0.763.

Consider TGAATGATGAACTGTCTGGAGA, for which the sensor-assay potency score (higher = more potent) was -0.912.

Regarding TAGAAAGTCGAGTCTGCCCTTG, the sensor-assay potency score (higher = more potent) is -0.4.

Consider TTAGAAAGTCGAGTCTGCCCTT, for which the sensor-assay potency score (higher = more potent) is 0.201.

On to TTTGAATGATGAACTGTCTGGA, for which the sensor-assay potency score (higher = more potent) came out at 0.922.

Turning to TATATCAGCTTAAAATCCTTAT, the sensor-assay potency score (higher = more potent) is -0.456.

With TTCATAAATAGCCATCTCGTTC, the sensor-assay potency score (higher = more potent) is -1.14.

As to TTATATTCAATGAAAGAGCATT, the sensor-assay potency score (higher = more potent) is -1.02.

Sequence TTGAATGATGAACTGTCTGGAG came in with a sensor-assay potency score (higher = more potent) of 0.198.

As for TAAATAGCCATCTCGTTCTCAG, the sensor-assay potency score (higher = more potent) was -0.314.

In a further experiment the target is APLNR. Described as above. Particulars: shRNA.
For the sequence TATAAGTACAACACACACAGAC, the sensor-assay potency score (higher = more potent) stood at 0.501.

TAGCAATGAAGATATCAGCTGA: the sensor-assay potency score (higher = more potent) was 0.487.

Consider TATCTAGTCAGTGTCATGGTGC, for which the sensor-assay potency score (higher = more potent) is -0.323.

On to TTTGAGGACAGCTCTGGGCAGA, for which the sensor-assay potency score (higher = more potent) is -0.516.

For TGTACTCACACTCAGACTGGTT, the sensor-assay potency score (higher = more potent) is -1.04.

Turning to AAGTACAACACACACAGACAAG, the sensor-assay potency score (higher = more potent) was -1.41.

For the sequence TGGATTTCTCGTGCATCTGTTC, the sensor-assay potency score (higher = more potent) was -1.45.

Consider TAGCGGTCGAAGCTGAGGCCGG, for which the sensor-assay potency score (higher = more potent) was -1.22.

As to TTGACGAAGATGAGGTAGCTGC, the sensor-assay potency score (higher = more potent) is -0.686.

Turning to TTATCTGCTGACACACAGCCCA, the sensor-assay potency score (higher = more potent) was -0.574.

Consider TGGAGCACTAATTATCTGCTGA, for which the sensor-assay potency score (higher = more potent) is -0.596.

In the case of AAACACGGTCCAGAGCACCAGA, the sensor-assay potency score (higher = more potent) was -0.76.

The sequence TACAGCGTCTTCACCAGGTGGT showed a sensor-assay potency score (higher = more potent) of 0.0282.

Take TAACAGGTCAGCATGATGGTGA: the sensor-assay potency score (higher = more potent) turned out to be 0.0238.

With TAGCACTGCACCTTAGTGGTGT, the sensor-assay potency score (higher = more potent) amounted to 0.437.
